HCV inhibitor = qHTS Assay for Inhibitors of Hepatitis C Virus (HCV); Huh7.5.1 HCVcc-Cre infection, luciferase reporter, 44 h; Potency, µM (highest dose often 41.8 µM), inactives show at the top dose activity change, negative = inhibition, hits mostly inhibitors; 340,000 tested, 3.4% active; active = well fitted inhibition curve with a large enough effect; inconclusive = small, poorly fitted or top-dose-only effect, or another doubt; inactive = no such curve, though single readings can be large or run the other way; also: potency is read from the fitted curve at half-maximal effect
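Seed cells (1,000/well) for 4 h; treat with compound and infect with HCVcc-Cre, moi about 0.5. Incubate 44 h, then detect luciferase activity.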
LASV entry inh = qHTS for Inhibitors of binding or entry into cells for Lassa Virus; Lassa virus pseudotype entry inhibition, cell reporter; Potency, µM (titrated, usually from 37.9 µM), for the others: at the highest dose activity change, negative = inhibition, usual class: inhibitors; 300,000 tested, 1.2% active; AID 540256, 2011; calls by dose curve; tested in HEK293 cells; also: potency is read from the fitted curve at half-maximal effect; nearly all actives have a fitted effect of over 50% in size
FMDV antiviral = High Throughput Screening for Foot and Mouth Disease Virus Antivirals | FMDV antiviral cell-based qHTS | Potency, µM (doses to about 57.9 µM), without a hit: top-dose activity change, negative = inhibition, most hits filed as inhibitors | 410,000 tested, 1.2% active; calls by dose curve; tested in HEK293T cells; also: read-out not given here; potency is read from the fitted curve at half-maximal effect; nearly all actives have a fitted effect of over 45% in size
Marburg entry inh = qHTS for inhibitors of binding or entry into cells for Marburg Virus; Marburg virus pseudotyped entry inhibition, cell reporter; 300,000 tested, 1.8% active; Potency, µM (highest dose often 37.8 µM), for the others: at the top dose activity change, negative = inhibition, actives largely listed as inhibitors; calls by dose curve; tested in HEK293 cells; also: potency is read from the fitted curve at half-maximal effect
HCMV inh = qHTS Assay for inhibitors of the human cytomegalovirus (HCMV); HFF cells, HCMV-luciferase reporter, 72 h; hits give low values; activity change, negative = inhibition, % at 57.5 µM; 410,000 tested, 4.5% active; in the data active = activity change below about -60%; inconclusive = no clear call, values can overlap the other calls; inactive = above about -39%
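Inhibition of viral replication was scored as loss of reporter luminescence in HFFs infected with HCMV-luciferase (MOI 1 PFU/cell) for 72 h; compounds tested at 2 doses, normalized to buffer and Salinomycin controls.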
Active calls of the source: *; u = inconclusive; x = no result given; [ ] = another dose, or the depositor's remark. Rows were chosen to be rich in hits. Some 7.9% of all compounds tested hit in one or more screens of this group. % is scaled to controls: 0 for no effect and ±100 for the full control effect.

SMILES	HCV inhibitor	LASV entry inh	FMDV antiviral	Marburg entry inh	HCMV inh
O=C(Nc1ccc(Cl)cc1)N1CCCN(Cc2ccccc2F)C1	10µM*	-26.9%	-18.5%	u	-9.4
Cc1c(Br)c([N+](=O)[O-])nn1CCCC(=O)N1CCN(c2ccccc2)CC1	3.1%	15.2%	-12.8%	12.6µM*	-25.1
CC[C@H](C)Cc1cn([C@@H](CCCCNC(=O)OC(C)(C)C)C(=O)NCCCCCCCCCCC(=O)N2CCN(C(=O)OC(C)(C)C)CC2)nn1	u	x	14.1µM*	x	21.1
Oc1cc2c(cc1O)[C@H]1c3ccccc3CNC1CC2 (stereo not given in full)	x	x	x	15.8µM*	x
COc1cccc(N2CCN(C(=O)c3cnn(-c4ccccc4Cl)c3C3CCN(C(=O)OC(C)(C)C)CC3)CC2)c1	x	u	-15.3%	x	9.2
CN(C)CCCN1C(=O)C(O)=C(C(=O)c2cc3ccccc3o2)C1c1ccccn1 (stereo not given)	9.6%	-7.2%	-16.4%	1.5%[46.1 µM]	-0.4
CSCCC(NS(=O)(=O)c1ccc(Br)cc1)C(=O)OCC(=O)NC1CC1 (stereo not given)	6.5%	10.7%	8.1%	2.8%[46.1 µM]	-64.9*
Cc1nc2nc(-c3ccc(F)cc3)cn2nc1C	9.4%	x	-25.9%	x	204.5
Cc1csc(SCc2nnc(-c3ccccc3Br)o2)n1	-8.8%	-25.4%	x	-12.9%	157.9
CCOC(=O)c1c(-c2ccccc2)oc2ccc(OC(C)C(=O)O)cc12 (stereo not given)	11.0%	29.9%[46.1 µM]	-13.5%	12.4%[46.1 µM]	-25.6
CCN(c1ccccc1)S(=O)(=O)c1ccc(N2CCN(c3ccc(O)cc3)CC2)nc1	u	7.94µM*	u	u	u
Cc1c(Cl)c([N+](=O)[O-])nn1CCCC(=O)N1CCN(c2ccccc2)CC1	u	-22.4%	-21.2%	u	36.3
Cc1cc(C)c2[nH]c(O)c(N=NC(=S)NCC3CCCO3)c2c1 (stereo not given)	-6.3%	0.1%	-6.3%	8.0%	-18.4
O=C(COc1ccc(S(=O)(=O)N2CCOCC2)cc1)Nc1ccc(Br)cc1	10µM*	x	u	x	-26.3
COc1cccc(NC(=O)N2CCc3nc(Nc4ccc(C(C)C)cc4)ncc3C2)c1	x	x	-13.7%	x	-68.6*
CN(c1ccccc1)S(=O)(=O)c1cccc(C(=O)Nc2ccc3c(c2)CCC3)c1	u	16.4µM*	-16.1%	15.8%	u
CC(=O)C(C)Oc1ccc(Cc2ncc(C(F)(F)F)cc2Cl)cc1 (stereo not given)	5.0%	x	-19.1%	-16.9%[46.1 µM]	13.8
COc1cc(/C=C(\C#N)c2nc3ccccc3[nH]2)cc(Cl)c1OCc1ccccc1Cl	x	-27.7%[46.1 µM]	u	u	-80.0*
COc1ccc(C(C(=O)NC2CCCC2)N(C(=O)c2snc(C(N)=O)c2N)c2ccccc2OC)cc1OC (stereo not given)	-9.3%	u	2.4%	u	-25.1
CC(=O)c1ccc2noc(-c3ccc(F)cc3)c2c1	u	10.2%	-0.5%	5.4%[46.1 µM]	u
FC(F)(F)c1cccc(C2NCc3ccccc3-n3cccc32)c1 (stereo not given)	1.7%	11.2µM*	-17.6%	u	u
CN1CCN(c2ccccc2NC(=O)c2ccc(N3CCCC3)c([N+](=O)[O-])c2)CC1	u	u	u	u	-17.8
COc1ccc2[nH]c3nc(SC(C)C)nnc3c2c1	-18.9%	2.24µM*	12.6µM*	u	-20.7
Cc1ccc(Cn2c(=N)c(C(=O)NCC3CCCO3)cc3c(=O)n4cccc(C)c4nc32)cc1 (stereo not given)	11.2µM*	-9.7%[46.1 µM]	6.9%	u	-107.4*
COC(=O)c1ccc(CSc2ncnc3c2sc2nc(N4CCOCC4)c4c(c23)CCCC4)o1	-19.9%	0.9%	1.1%	-9.5%	-24.1
SMILES	HCV inhibitor	LASV entry inh	FMDV antiviral	Marburg entry inh	HCMV inh
c1cncc(-c2cn(C[C@H]3CC[C@H](Cn4cc(-c5cccnc5)nn4)O3)nn2)c1	-8.3%	x	-10.7%	x	-12.0
COc1ccc(S(=O)(=O)N2CCC(O)(c3ccc(Cl)cc3)CC2)cc1OC	6.0%	u	u	u	-72.8*
COc1ccc(NC(=O)CN2CCN(Cc3ccccc3)S2(=O)=O)c(OC)c1	x	-2.7%[46.1 µM]	0.2%	x	19.6
O=C1CCCC1C(=O)Nc1ccc2ccccc2c1 (stereo not given)	-19.5%	x	33.7%	x	-8.4
C/C(=N/NC(=O)c1ccc(C(C)(C)C)cc1)c1ccccn1	3.55µM*	u	-10.2%	u	-98.0*
N#Cc1cccc(NC(=O)COc2ccc(-n3ccnc3)cc2)c1	u	4.3%	28.2µM*	-16.0%	-26.4
O=C(COc1ccc([N+](=O)[O-])cc1Cl)N1CCc2ccccc21	2.5%	x	39.1%	x	u
O=C(c1ccc(S(=O)(=O)N2CCc3ccccc3C2)cc1)N1CCCCC1	u	x	-23.5%	x	-62.4*
COc1ccc(CCNC(=S)N2CCC(C(=O)c3ccc(F)cc3)CC2)cc1OC	0.501µM*	u	u	u	u
O=C(Nc1ccccc1)C1=C[C@H](C2CCCCC2)C[C@H](OCCCCO)O1	3.3%	x	42.3%	x	-75.9*
CN1CCN(c2ccc3sc(-n4ccc5ccccc54)nc3c2)CC1	x	x	u	x	-103.7*
O=C(Nc1ccc(Cl)c(S(=O)(=O)N2CCOCC2)c1)C1CCC1	-10.1%	x	-20.2%	x	6.5
COc1cc(-c2noc(C)c2C#Cc2ccc(N)cc2)cc(OC)c1OC	2.24µM*	x	9.9%	x	-19.2
CCN(CC)C(=O)c1cccc(-c2csc(C(O)c3ccc(OC)cc3)n2)c1 (stereo not given)	x	x	u	x	-12.6
O=C(Cc1nnc(NC(=O)Nc2ccccc2F)s1)NCc1ccccc1	1.3%	-11.3%	-5.3%	-14.2%[46.1 µM]	31.1
Cc1ccc2nc(SCC(=O)Nc3cc([N+](=O)[O-])ccc3F)[nH]c2c1	u	-1.1%	-29.7%	-10.0%	-91.1*
CC(C)CN(C(=O)COC(=O)c1ccc2c(c1)NC(=O)CS2)C1CCS(=O)(=O)C1 (stereo not given)	-6.4%	1.1%	-5.5%	-5.4%	-84.2*
COc1cccc(NC(=O)CN2C(=O)CC(c3ccco3)Sc3ccccc32)c1 (stereo not given)	x	x	-21.9%	1.0%[46.1 µM]	-105.4*
Cc1cccc(C)c1Nc1oc(-c2ccccc2)nc1C(C)(C)C	x	x	x	1.6%[14.2 µM]	x
CN(C)c1nc(NCc2ccccc2)nc(SCC(=O)Nc2ccccc2)n1	u	-22.9%	x	u	u
CCOc1ccc(C(=O)/C=C/c2ccc(OC)c(OC)c2)cc1	u	u	u	u	102.1
CC(=O)N1CCc2cc(Br)cc(S(=O)(=O)CCC(=O)N3CCN(c4ccccc4Cl)CC3)c21	x	-10.0%[46.1 µM]	-0.1%	-12.1%[46.1 µM]	9.6
Cc1ccc(Cn2ncc3c(N4CCOCC4)ncnc32)cc1	u	3.8%	u	-18.7%	-8.8
CC(C)C[C@H]1CN([C@@H](CC(C)C)CN2CCCC2CN2C(=S)NC[C@@H]2Cc2ccc(O)cc2)C(=S)N1CC1CCCCC1 (stereo not given in full)	-8.8%	x	u	x	-107.4*
S=C(Nc1ccc2nsnc2c1)N1CCCCC1	7.0%	15.7%	73.2%	3.6%	53.8
N#Cc1ccc(OCC(=O)OCC(=O)Nc2sccc2C(N)=O)cc1	6.9%	x	-7.2%	x	-6.9
O=C(COc1ccccc1)Nc1cccc(-c2nc3cc4ccccc4cc3[nH]2)c1	7.08µM*	u	11.6%	u	-12.5
CNC(=S)N(Cc1cc2ccc(OC)cc2[nH]c1=O)CC1CCCO1 (stereo not given)	-28.9%	-2.6%	-8.4%	u	67.7

Compound activity (PubChem)
